According to PubChem BioAssay (NCI):
About 83,000 compounds went through this panel and 20% of them were active in at least one assay; those are over-represented in the sample as a whole.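 The endpoint reported here, percent growth, reads 100 for growth as untreated, 0 for no net growth and -100 for all cells dead.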 Activity calls are given as the source filed them. How the source made its calls: active means growth percent below 10; inactive means the rest.

test system: MDA-MB-468 breast; test: NCI-60 one-dose screen, 48 h (100 = growth as untreated, 0 = no growth, -100 = all killed); conditions: 10 µM unless noted

SMILES | growth
CC[C@H](CC[C@@H](C)[C@H]1CC[C@H]2[C@@H]3/C(=C/c4cccnc4)C(=O)C4=CC(=O)CC[C@]4(C)[C@H]3CC[C@]12C)C(C)C | 97% (inactive)
N#Cc1ccc(-c2ccc(COc3ccc(CC4SC(=O)NC4=O)cc3)cc2)cc1 (centres undefined) | 5.4% (active)
COc1cc(/C=C(/c2ccccc2)[N+](=O)[O-])c(OC)c2c1OCO2 | -81.4% (active)
CN(C)c1ccc2c(c1)OC(N)=C(C#N)C2c1ccc2c(c1)CCCN2C (centres undefined) | 20.6% (inactive)
Nc1c(C(=O)Nc2ccccc2)sc2nc3c(cc12)CN(CCc1ccccc1)CC3 | 107% (inactive)
O=C(Nc1ccccc1)c1cc2ccccc2s1 | 89.1% (inactive)
COc1cc(C2c3cc(OC(C)=O)c(OC)cc3CC3C(=O)OCC32)ccc1OC(C)=O (centres undefined) | 96% (inactive)
COc1cc(NS(C)(=O)=O)ccc1Nc1c2ccc(Cl)cc2nc2c(OC)cccc12 | -34.1% (active)
N#Cc1ccc(O)c(C2=NCC(Cc3ccccc3)O2)c1 (centres undefined) | 33.5% (inactive)
CCOC(=O)c1ccc(NC(=O)c2nc(-c3cc(OC)c(OC)c(OC)c3)n(-c3ccc(Cl)cc3)n2)cc1 | 107% (inactive)
COc1ccc(C(=O)c2cc(C)c(OC)c(C)c2)c(OC)c1O | 20.4% (inactive)
O=C1C(=C(O)c2ccccc2)C(=O)c2ccccc21 | 120% (inactive)
OC(c1cc2cc(Cl)ccc2c2cc(C(F)(F)F)ccc12)C1CCCCN1 (centres undefined) | -82.2% (active)
COc1ccc(-c2ccc(O)c(C(=O)/C=C/c3cc(OC)c(OC)c(OC)c3)c2)cc1 | 85.2% (inactive)
